# Source: PubChem BioAssay (Tox21)
# Values joined by “and” are separate entries in the source; they are usually repeats but may differ in a detail not shown here. Identical values can stand only once. Records with an inconclusive call do not appear. Entries that show only a call come without a potency. Active and inactive are the calls of the source. Unless noted, calls come from the whole dose curve.
# Assay: qHTS assay to identify small molecule agonists of the endoplasmic reticulum stress response signaling pathway (AID 1159516; active = well fitted activation curve with a large enough effect in the signal ratio in the repeat runs, not every such curve was filed as active; the % refers to the signal ratio)
# Conditions: ESRE-bla HeLa, ER stress beta-lactamase reporter, 5 h; series mostly up to 61 µM
# Summary of the method: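 Beta-lactamase expression from the ER stress response element in HeLa reporter cells is quantified with the LiveBLAzer B/G FRET substrate, read at 405 nm excitation after 2 hr at room temperature, following 5 hr compound treatment at 37 C.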
row,Compound,outcome
1,Cc1cc(Cl)ccc1OCC(=O)O,inactive
2,CNC,inactive
3,C[C@]12CCC(=O)C=C1CC[C@@H]1[C@@H]2CC[C@]2(C)C(=O)CC[C@@H]12,inactive
4,O=C(O)c1nc(Cl)ccc1Cl,inactive
5,CCn1cc[n+](C)c1C,inactive
6,CCC[N+]1(C)CCCC1,inactive
7,COCC(=O)N(c1c(C)cccc1C)C(C)C(=O)OC (centres undefined),inactive
8,CC[N+](CC)(CC)CC,inactive
9,CCCn1cc[n+](C)c1,inactive
10,O=C(O)CCl,inactive
11,C[N+](C)(C)Cc1ccccc1,inactive
12,CCCC[n+]1ccccc1C,inactive
13,CCC(=O)C(CC(C)N(C)C)(c1ccccc1)c1ccccc1 (centres undefined),inactive
14,CCCC[n+]1ccccc1,inactive
15,Oc1cccc2cccnc12,inactive
16,CCOP(=S)(OCC)Oc1ccc2c(C)c(Cl)c(=O)oc2c1,inactive

row,Compound,outcome
1,Nc1ccc(Cl)cc1,inactive
2,Cc1cc(-c2ccc(N)c(C)c2)ccc1N,inactive
3,CCCCCC[n+]1ccccc1,inactive
4,Nc1ccc(-c2ccc(N)cc2)cc1,inactive
5,C1CCC(NC2CCCCC2)CC1,inactive
6,OCCOc1ccccc1,inactive
7,CCCC[N+]1(C)CCCC1,inactive
8,Nc1ccccc1,inactive
9,Cc1cc(Cl)ccc1N,inactive
10,CCCCCCn1cc[n+](C)c1,inactive
11,O=c1[nH]c(=O)n(Cl)c(=O)n1Cl,inactive
12,COc1ccc(N)cc1,inactive
13,O=P1(N(CCCl)CCCl)NCCCO1 (centres undefined),inactive
14,COc1ccccc1N,inactive
15,O=[N+]([O-])c1ccccc1O,inactive
16,COP(=O)(OC)OC=C(Cl)Cl,inactive

# Assay: qHTS assay to identify small molecule agonists of the endoplasmic reticulum stress response signaling pathway - cell viability counter screen (AID 1159517); note: nearly all actives have a fitted effect of over 50% in size; note: potency is the fitted concentration of half-maximal effect
# Conditions: ESRE-bla HeLa viability, CellTiter-Glo luminescence, 5 h; series mostly up to 61 µM
# Summary of the method: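 ESRE-bla HeLa cells (1,500/well) were plated overnight at 37 C and exposed to compounds for 5 hr. After the 2 hr beta-lactamase substrate read, CellTiter-Glo went into the same wells, and luminescence was read after 30 min at room temperature.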
row,Compound,Potency
1,Cc1cc(Cl)ccc1OCC(=O)O,inactive
2,CNC,inactive
3,C[C@]12CCC(=O)C=C1CC[C@@H]1[C@@H]2CC[C@]2(C)C(=O)CC[C@@H]12,inactive
4,O=C(O)c1nc(Cl)ccc1Cl,inactive
5,CCn1cc[n+](C)c1C,inactive
6,CCC[N+]1(C)CCCC1,inactive
7,COCC(=O)N(c1c(C)cccc1C)C(C)C(=O)OC (centres undefined),inactive
8,CC[N+](CC)(CC)CC,inactive
9,CCCn1cc[n+](C)c1,inactive
10,O=C(O)CCl,inactive
11,C[N+](C)(C)Cc1ccccc1,inactive
12,CCCC[n+]1ccccc1C,inactive
13,CCC(=O)C(CC(C)N(C)C)(c1ccccc1)c1ccccc1 (centres undefined),inactive
14,CCCC[n+]1ccccc1,inactive
15,Oc1cccc2cccnc12,780 nM (active) and 155 nM (active)
16,CCOP(=S)(OCC)Oc1ccc2c(C)c(Cl)c(=O)oc2c1,inactive

row,Compound,Potency
1,Nc1ccc(Cl)cc1,inactive
2,Cc1cc(-c2ccc(N)c(C)c2)ccc1N,inactive
3,CCCCCC[n+]1ccccc1,inactive
4,Nc1ccc(-c2ccc(N)cc2)cc1,inactive
5,C1CCC(NC2CCCCC2)CC1,inactive
6,OCCOc1ccccc1,inactive
7,CCCC[N+]1(C)CCCC1,inactive
8,Nc1ccccc1,inactive
9,Cc1cc(Cl)ccc1N,inactive
10,CCCCCCn1cc[n+](C)c1,inactive
11,O=c1[nH]c(=O)n(Cl)c(=O)n1Cl,inactive
12,COc1ccc(N)cc1,inactive
13,O=P1(N(CCCl)CCCl)NCCCO1 (centres undefined),inactive
14,COc1ccccc1N,inactive
15,O=[N+]([O-])c1ccccc1O,inactive
16,COP(=O)(OC)OC=C(Cl)Cl,inactive
